Some test systems named below: SK-MEL-2 melanoma; EKVX NSCLC; SN12C renal; TK-10 renal; ACHN renal; CAKI-1 renal; A498 renal; CCRF-CEM leukemia; MOLT-4 leukemia.
What all share (test): NCI-60 one-dose screen, 48 h (100 = growth as untreated, 0 = no growth, -100 = all killed)
Common to all, as to details: 10 µM unless noted

Compounds without any hit were thinned out: in the full panel of roughly 83,000, 20% have a hit.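 Method: cells in 96-well plates; compound added at one concentration; 48 h incubation; percent growth measured; values under 10 scored active.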 Unmarked numbers belong to inactive results. Active and inactive are the calls of the source.

For `C[C@@H]1C[C@H]2C(=O)O[C@@H](C)[C@H](NC(=O)[C@H](Cc3cc(F)cc(F)c3)NC(=O)Nc3ccc(C4CC4)cc3F)C(=O)N3CCC[C@H]3C(=O)N3CCCC[C@H]3C(=O)N[C@@H](C)C(=O)N2C1`, the growth in the assay on SK-MEL-2 melanoma was 16.7%; with EKVX NSCLC, 26.6%; in the assay with SN12C renal, 15.8%; in the assay on TK-10 renal it was 38.4%; with ACHN renal it was 11.5%; in the assay with CAKI-1 renal, 8.8% (active). Moreover, the growth in the assay with A498 renal is -5.24% (active); with CCRF-CEM leukemia it was 39.9%; with MOLT-4 leukemia it was 28.6%.
`O=C(COc1cccc(/C=C2\Oc3ccccc3C2=O)c1)c1ccc([N+](=O)[O-])cc1`: the growth was 92.1% in the assay with SK-MEL-2 melanoma; 95% in the assay on EKVX NSCLC; 92.6% in the assay with SN12C renal; 119% with TK-10 renal; 101% in the assay with ACHN renal; 108% with CAKI-1 renal. The growth with A498 renal was 100%; in the assay with CCRF-CEM leukemia, 63.1%; in the assay on MOLT-4 leukemia, 72%.
`COc1cc(-c2nc(SCCC(C)C)nc(Nc3ccccc3)c2C#N)cc(OC)c1OC`: the growth with SK-MEL-2 melanoma is 103%; in the assay with EKVX NSCLC it was 100%; with SN12C renal, 89.5%; in the assay with TK-10 renal, 110%; with ACHN renal it was 94%; in the assay on CAKI-1 renal, 72.4%. In addition, the growth is 69.9% in the assay on A498 renal, 88.6% in the assay with CCRF-CEM leukemia and 84.3% in the assay on MOLT-4 leukemia.
For `CC(C)c1ccc(C(=O)Nc2nc3ccc(O)cc3s2)cc1`, the growth is 78% with SK-MEL-2 melanoma; 37.4% with EKVX NSCLC; 39.4% in the assay on SN12C renal; 70.3% in the assay on TK-10 renal; 21.3% with ACHN renal; 38% in the assay with A498 renal. For the same compound, the figures for the growth in the assay on CCRF-CEM leukemia and with MOLT-4 leukemia were 29.2% and 13.5%, respectively.
For the compound `CCCCCCNC(=O)Nc1ncnc2c1ncn2-c1ccccc1`, the growth in the assay on SK-MEL-2 melanoma was 91.3%; in the assay with EKVX NSCLC it was 92.2%; with SN12C renal it was 97.3%; in the assay on TK-10 renal, 94%; in the assay with CAKI-1 renal, 85.8%; with A498 renal, 83.1%. The results for the growth with CCRF-CEM leukemia and in the assay with MOLT-4 leukemia were 103% and 102%, respectively.
`CN(C)C(=S)Sc1ccc([N+](=O)[O-])cc1[N+](=O)[O-]`: the growth is 57.8% in the assay with SK-MEL-2 melanoma; 82.4% in the assay with EKVX NSCLC; 41.8% with SN12C renal; 67.8% in the assay on TK-10 renal; -44.4% (active) in the assay with ACHN renal; 4.43% (active) in the assay with CAKI-1 renal. Also, the growth is 80.5% in the assay on A498 renal, 4.55% (active) with CCRF-CEM leukemia and 0.177% (active) in the assay with MOLT-4 leukemia.
For `COc1cc2c(O)n(CCCN3CCOCC3)c3c4cnc5cccc(c(=O)c3c2cc1OC)c54`, the growth is 45.6% with SK-MEL-2 melanoma; 63.5% in the assay on EKVX NSCLC; 14.1% in the assay with SN12C renal; 73.7% in the assay with TK-10 renal; 12.2% in the assay on ACHN renal; 30% with CAKI-1 renal. For the same compound, the growth was 56.1% in the assay on A498 renal, 15.1% in the assay on CCRF-CEM leukemia and 11.8% in the assay on MOLT-4 leukemia.
In the case of `CC(C)C1=NOC(=O)C1=Cc1cn(-c2ccco2)nc1-c1ccccc1`, the growth in the assay on SK-MEL-2 melanoma was 113%; in the assay on EKVX NSCLC, 99.6%; in the assay on SN12C renal, 87.4%; in the assay on TK-10 renal, 110%; with ACHN renal, 92.3%; in the assay with CAKI-1 renal, 73.8%. Besides, the growth is 98.6% in the assay with A498 renal, 32.9% in the assay with CCRF-CEM leukemia and 20.7% in the assay with MOLT-4 leukemia.
With `C#CCNC(=O)CC[C@@H](C)[C@H]1CC[C@H]2[C@@H]3CC[C@@H]4CC(=O)CC[C@]4(C)[C@H]3CC[C@]12C`, the growth with SK-MEL-2 melanoma was -57.1% [100 µM] (active); with EKVX NSCLC it was -31.8% [100 µM] (active); with SN12C renal, -72% [100 µM] (active); in the assay on TK-10 renal it was -16.8% [100 µM] (active); in the assay with ACHN renal, -86.2% [100 µM] (active); in the assay on CAKI-1 renal it was -59.4% [100 µM] (active). Moreover, the growth in the assay on A498 renal is -23.9% [100 µM] (active); with CCRF-CEM leukemia, -34% [100 µM] (active); in the assay with MOLT-4 leukemia it was -18.4% [100 µM] (active).
On to `CC1=C/C(=C(\c2cc(C)c(O)c(C(=O)O)c2)c2c(Cl)cccc2Cl)C=C(C(=O)O)C1=O`, for which the growth was 104% in the assay with SK-MEL-2 melanoma; 95.3% in the assay with EKVX NSCLC; 97.1% with SN12C renal; 108% with TK-10 renal; 92.7% with ACHN renal; 88.1% in the assay with CAKI-1 renal. The growth in the assay with A498 renal was 110%; in the assay with CCRF-CEM leukemia, 103%; in the assay with MOLT-4 leukemia, 102%.
Regarding `O=C(O)CC1CCCCC1c1ccccc1` (configuration not stated), the growth in the assay on SK-MEL-2 melanoma is 97.7%; in the assay with EKVX NSCLC it was 115%; in the assay with SN12C renal, 105%; in the assay with TK-10 renal, 100%; in the assay on ACHN renal, 102%; in the assay on CAKI-1 renal, 103%. Moreover, the results for the growth in the assay on A498 renal, in the assay with CCRF-CEM leukemia and in the assay on MOLT-4 leukemia were 122%, 101% and 109%, respectively.
Consider `Cn1cc(-c2noc(-c3cn(C)c4ncccc34)n2)c2cc(Cl)ccc21`, for which the growth with SK-MEL-2 melanoma was 97.3%; in the assay with EKVX NSCLC it was 89.3%; with SN12C renal, 92.1%; with TK-10 renal, 89.5%; in the assay on ACHN renal, 89.3%; in the assay on CAKI-1 renal it was 86.6%. Also, the results for the growth with A498 renal, in the assay on CCRF-CEM leukemia and in the assay with MOLT-4 leukemia were 82.7%, 99.8% and 96.1%, respectively.
For the compound `CCOC(=O)c1nn(C2CCCCO2)c2ccc(NC(=O)CSc3nc4ccccc4c(=O)[nH]3)cc12` (configuration not stated), the growth in the assay with SK-MEL-2 melanoma is 105%; in the assay with EKVX NSCLC, 102%; in the assay on SN12C renal it was 87%; in the assay on TK-10 renal it was 108%; with ACHN renal, 93.6%; in the assay with CAKI-1 renal it was 77.7%. Also, the growth was 69.7% in the assay with A498 renal and 93.1% with CCRF-CEM leukemia.
Turning to `C[C@H]1[C@H](C)CC[C@]2(COC(=O)CCC(=O)O)CC[C@]3(C)C(=CC[C@@H]4[C@@]5(C)CCCNC(C)(C)[C@@H]5CC[C@]43C)[C@H]12`, the growth with SK-MEL-2 melanoma is 55.6% [100 µM]; with EKVX NSCLC, 71.5% [100 µM]; in the assay on SN12C renal, 65% [100 µM]; in the assay on TK-10 renal it was 81.3% [100 µM]; in the assay on ACHN renal, 60.2% [100 µM]; in the assay with CAKI-1 renal, 54.1% [100 µM]. For the same compound, the figures for the growth in the assay on A498 renal, in the assay with CCRF-CEM leukemia and in the assay with MOLT-4 leukemia were 70.3% [100 µM], 73.5% [100 µM] and 46% [100 µM], respectively.
For the compound `O=C(Nc1ccc(F)cc1)c1ccccc1`, the growth is 106% in the assay with SK-MEL-2 melanoma; 101% with EKVX NSCLC; 102% in the assay on SN12C renal; 95.7% in the assay with TK-10 renal; 101% in the assay with ACHN renal; 91.6% in the assay with CAKI-1 renal. Besides, the growth is 92.4% with A498 renal, 100% with CCRF-CEM leukemia and 97.8% in the assay with MOLT-4 leukemia.
With `COc1ccc2nc3c(cc2c1)C(=O)CC(C(F)(F)F)C3` (configuration not stated), the growth was 83.9% with SK-MEL-2 melanoma; 55.9% with EKVX NSCLC; 42.1% with SN12C renal; 69.2% in the assay on TK-10 renal; 49.2% with ACHN renal; 37.1% with CAKI-1 renal. In addition, the figures for the growth in the assay with A498 renal, with CCRF-CEM leukemia and in the assay with MOLT-4 leukemia were -7.7% (active), 9.88% (active) and 15.3%, respectively.
As for `Cn1cc(-c2noc(C(=O)c3cn(C)c4ncccc34)n2)c2ccccc21`, the growth with SK-MEL-2 melanoma was 107%; in the assay on EKVX NSCLC, 60.6%; in the assay on SN12C renal, 95%; in the assay with TK-10 renal, 26.5%; in the assay on ACHN renal it was 98.6%; in the assay on CAKI-1 renal, 86.2%. Moreover, the growth in the assay with A498 renal was 69.9%; with CCRF-CEM leukemia, 98.1%; with MOLT-4 leukemia, 95.6%.
Regarding `CC1Cc2c(Cl)ncnc2N(C)c2ccc(O)cc21` (configuration not stated), the growth in the assay with SK-MEL-2 melanoma is 27%; in the assay on EKVX NSCLC, 51.3%; in the assay with SN12C renal, 82.6%; in the assay with TK-10 renal, 94.5%; in the assay with CAKI-1 renal, 89.2%; in the assay with A498 renal, 94.1%. Besides, the growth in the assay with CCRF-CEM leukemia is 82.5%; in the assay on MOLT-4 leukemia, 67.6%.
With `C[C@@H](NC(=O)[C@@H](CC(=O)N1CCC(N2CCCCC2)CC1)N1C(=O)[C@@H](N2C(=O)OC[C@@H]2c2ccccc2)[C@H]1/C=C/c1cccc(Cl)c1)c1ccccc1`, the growth in the assay with SK-MEL-2 melanoma was 96.8%; in the assay with EKVX NSCLC it was 66.5%; in the assay with SN12C renal, 84.4%; with TK-10 renal, 78.9%; in the assay on ACHN renal, 91.6%; with CAKI-1 renal, 69.7%. The growth was 84.6% with A498 renal, 50.1% with CCRF-CEM leukemia and 26.7% in the assay on MOLT-4 leukemia.
Consider `CCN(CC)c1ccc(/C=C/c2ccc3cc(C)ccc3[n+]2CC)cc1`, for which the growth was -32.3% (active) in the assay on SK-MEL-2 melanoma; 11.8% in the assay with EKVX NSCLC; 14.2% with SN12C renal; -4.22% (active) with TK-10 renal; 0.905% (active) in the assay on ACHN renal; 15.7% in the assay with CAKI-1 renal. Moreover, the growth was 5.43% (active) with A498 renal, 6.14% (active) in the assay with CCRF-CEM leukemia and -15.3% (active) in the assay on MOLT-4 leukemia.
In the case of `C=C(C)[C@@H]1CC[C@]2(COCCCN)CC[C@]3(C)[C@H](CC[C@@H]4[C@@](C)(CCCNCCCN)[C@H](C(=C)C)CC[C@]43C)[C@@H]12`, the growth is -59.3% [100 µM] (active) with SK-MEL-2 melanoma; -60.8% [100 µM] (active) with EKVX NSCLC; -52% [100 µM] (active) with SN12C renal; -62.4% [100 µM] (active) in the assay on TK-10 renal; -67.5% [100 µM] (active) in the assay on ACHN renal; -77.1% [100 µM] (active) in the assay with CAKI-1 renal. Moreover, the figures for the growth in the assay on A498 renal, in the assay on CCRF-CEM leukemia and in the assay with MOLT-4 leukemia were -77% [100 µM] (active), -26.9% [100 µM] (active) and -31.6% [100 µM] (active), respectively.
Consider `CCN(CC)CCS(=O)(=O)CCNc1ccnc2cc(Cl)ccc12`, for which the growth is 15.2% in the assay on SK-MEL-2 melanoma; 26.7% in the assay on EKVX NSCLC; 18.5% with SN12C renal; 13.5% in the assay on TK-10 renal; 7.29% (active) in the assay on ACHN renal; 8.63% (active) with CAKI-1 renal. Besides, the growth in the assay on A498 renal is -29.1% (active); with CCRF-CEM leukemia, 3.54% (active); in the assay with MOLT-4 leukemia, -30.1% (active).
Consider `CCOC(=O)c1c[nH]c2cc(OCC3CC3)c(OCC3CC3)cc2c1=O`, for which the growth in the assay on SK-MEL-2 melanoma was 119%; in the assay on EKVX NSCLC, 116%; in the assay with SN12C renal it was 108%; in the assay with TK-10 renal, 126%; with CAKI-1 renal, 104%; in the assay with A498 renal, 94.1%. The growth in the assay with CCRF-CEM leukemia is 91.3%; in the assay on MOLT-4 leukemia, 109%.

The record behind these values is PubChem BioAssay (NCI).
